HEK293 tox: cytotoxic compounds in HEK 293 cells. 6.6% of 94,000 active. AID 1345083. Potency, µM (series often up to 115 µM), usual class: inhibitors. HEK 293 viability, ATP luminescence (CellTiter-Glo), 48-72 h; further: nearly all actives have a fitted effect of over 60% in size
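HEK 293 cells at 250 cells/well were exposed to compounds by pintool transfer for 48 or 72 hr at 37 degree Celsius, 5% CO2. Viability was read as ATP-coupled luminescence with CellTiter-Glo after 10 min at room temperature.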
GPT2 inhibitor: blocks human glutamate pyruvate transaminase 2; Q8TD30; Recombinant GPT2, coupled pyruvate oxidase/HRP Amplex Red fluorescence; Potency, µM (top dose mostly 57.7 µM), usual class: inhibitors; 0.25% of 100,000 active; AID 1671188; further: nearly all actives have a fitted effect of over 60% in size
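Inhibition is scored from Amplex Red fluorescence generated when pyruvate oxidase and HRP act on pyruvate released by GPT2. Reactions contain 10ng/uL enzyme, 250uM a-KG and 2mM L-alanine and run 30 min at room temperature.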
3T3 cytotox: kills NIH 3T3 cells; NIH 3T3 viability, CellTiter-Glo ATP luminescence, 48-72 h; Potency, µM (series often up to 96.7 µM), most hits filed as inhibitors; 4.3% of 94,000 active; AID 1345082; further: nearly all actives have a fitted effect of over 55% in size
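Mouse fibroblast NIH 3T3 cells, 400 per well, received compound via pintool and were incubated for 48 or 72 hr prior to CellTiter-Glo ATP luminescence measurement.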
hNpr1 antagonist: antagonists of human natriuretic peptide receptor Npr1; P16066; 1.6% of 76,000 active; Potency, µM (titrated, usually from 46.3 µM), actives largely listed as inhibitors; HEK293 hNpr1 GloSensor cGMP, ANP-stimulated luminescence; calls by dose curve; further: nearly all actives have a fitted effect of over 60% in size
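Compound pre-incubated 30 min at room temperature on GloSensor-loaded HEK293 cells stably carrying hNpr1 and the pGS-40F cGMP biosensor. Stimulation uses hNppA at 0.1 nM final; luminescence is taken at baseline and 20 min post-agonist.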
FLuc inh: blocks purified firefly luciferase enzyme activity. purified P. pyralis luciferase, luminescence, biochemical. Potency, µM (doses to about 115 µM), actives largely listed as inhibitors. 2.5% of 76,000 active; further: nearly all actives have a fitted effect of over 65% in size
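Biochemical qHTS: compound (6-point titration) added to 10uM D-luciferin plus 10uM ATP in Tris acetate pH 7.5 buffer with Mg, Tween-20 and BSA, then purified enzyme at 10nM; light output imaged.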
Each line names hits and unclear results; the compound was inactive in the other large screens; ! = not active in a repeat. Compounds with a hit are over-represented: about 10% of the library has one in this group of screens. Unless noted, the call rests on the fitted dose curve; in most records, active means well fitted curve in the direction sought with a large enough effect; inconclusive means small, poorly fitted or top-dose-only effect, or another doubt; inactive means no such curve, though single readings can be large; an effect the other way counts as inactive or inconclusive.

COCCNC(=O)C1CC(=O)N(c2n[nH]c3ccccc23)C1 (centres undefined)	none
COc1ccc(C(=O)NC2CCN(c3ccnc4ccnn34)C2)cc1 (centres undefined)	HEK293 tox 50µM, 3T3 cytotox inconclusive (no result: hNpr1 antagonist, FLuc inh)
Cc1c(-c2ccc(F)cc2)[nH]c2ccc(CNC(=O)CCN3CCCO3)cc12	HEK293 tox 31.6µM, 3T3 cytotox inconclusive, hNpr1 antagonist inconclusive, FLuc inh 25.1µM
CC1(COc2ccccc2)COc2ccc(C(=O)N3CCN(c4ccccn4)CC3)cc2N1 (centres undefined)	HEK293 tox inconclusive, 3T3 cytotox inconclusive
O=C(Cc1ccccc1F)N1CCOc2ccc(CN3CCc4ccccc4C3)cc2C1	HEK293 tox 44.7µM
O=C(c1ccccc1F)N1CCc2nc(C3CC3)nc(-c3ccc(Cl)cc3)c2C1	3T3 cytotox inconclusive (no result: hNpr1 antagonist, FLuc inh)
COc1cccc(Nc2ncc3c(n2)C(C)(C(=O)NCCCn2ccnc2)CC3)c1 (centres undefined)	HEK293 tox inconclusive, 3T3 cytotox 25µM
Cc1ccc(NC(=O)c2ccc3nc(-c4ccncc4)oc3c2)cc1	none (no result: hNpr1 antagonist, FLuc inh)
COCc1nc(C2CC(Nc3ncnc4ccsc34)C2)cc(=O)[nH]1 (centres undefined)	none
CC1=C(C(=O)O)N2C(=O)[C@@H](NC(=O)C(N)C3=CCC=CC3)[C@H]2SC1 (some centres undefined)	none (no result: HEK293 tox, 3T3 cytotox, hNpr1 antagonist, FLuc inh)
CCCCCC(=O)N[C@H]1C[C@@H](Cc2cc(COc3ccccc3)on2)C1(C)C	HEK293 tox inconclusive, 3T3 cytotox 40µM, hNpr1 antagonist inconclusive
CN(C)CC(=O)N1CCC(N2C(=O)C3(CCCC3)C2c2ccccc2)CC1 (centres undefined)	none
CC(C)OCCCNC(=O)C1CCCCC(=O)N1 (centres undefined)	none (no result: hNpr1 antagonist, FLuc inh)
O=C(NC1CC1)c1nc(-c2ccc(F)cc2)c2ccccn12	HEK293 tox 89µM!, 3T3 cytotox inconclusive
c1ccc(Nc2ncc(-c3ccccc3)c3c2OCC3)cc1	HEK293 tox inconclusive, 3T3 cytotox inconclusive, FLuc inh inconclusive
CCCN(C)c1nccnc1OC1CCN(C(=O)c2ccc(OC)cc2)C1 (centres undefined)	HEK293 tox 45µM, FLuc inh 40µM
CC(C)c1noc(-c2cn(C3CCN(C(=O)c4cccc(F)c4)C3)nn2)n1 (centres undefined)	HEK293 tox inconclusive, 3T3 cytotox inconclusive, hNpr1 antagonist inconclusive
O=C(c1ccc2c(c1)OCO2)N1CCC(n2cc(-c3nc(-c4ccccc4)no3)nn2)C1 (centres undefined)	HEK293 tox inconclusive, hNpr1 antagonist 12.6µM, FLuc inh inconclusive
Cc1ccc2nc(CO[C@H]3CN(CC4CC4)C[C@H]3F)[nH]c2c1	none
COc1ccc(C(=O)N2CCCC(n3cc(-c4nc(-c5ccccc5)no4)nn3)C2)cc1 (centres undefined)	HEK293 tox 28.2µM, 3T3 cytotox inconclusive, hNpr1 antagonist inconclusive, FLuc inh inconclusive
CN(C)c1ccc(CN2CCNc3cc(Nc4cccnc4)ncc3C2)cc1	HEK293 tox inconclusive, 3T3 cytotox inconclusive, FLuc inh 63.1µM
C1CCC(COCCc2noc(C3CCCN3)n2)C1 (centres undefined)	none
Cc1ccc(C(=O)N(C)C2CCc3ccccc32)cc1 (centres undefined)	HEK293 tox 100µM, 3T3 cytotox inconclusive, FLuc inh inconclusive
COCCNC(=O)C1(C)CCc2cnc(NCc3ccccc3)nc21 (centres undefined)	3T3 cytotox 89.1µM
COc1ccccc1-c1cnc(Nc2cc(F)cc(N3CCOCC3)c2)c2c1CCO2	HEK293 tox inconclusive, 3T3 cytotox inconclusive
CCc1cccc(NC(=O)Cn2c(-c3ccccc3)nc(C)c(CCO)c2=O)c1	HEK293 tox inconclusive, 3T3 cytotox inconclusive
CN(C(=O)Nc1ccc(Cl)cc1)C1CCc2ccccc21 (centres undefined)	HEK293 tox inconclusive
O=[N+]([O-])c1cccc(-c2noc([C@@H]3Cc4nc[nH]c4CN3Cc3cccs3)n2)c1	HEK293 tox inconclusive, 3T3 cytotox 79µM, hNpr1 antagonist inconclusive
O=C(N[C@H]1CO[C@H]2[C@@H]1OC[C@@H]2Nc1nccc(-c2ccc(-c3ccccc3)cc2)n1)c1ccc2c(c1)OCO2	none
O=C(Cc1ccccn1)N1CCC(C(=O)N2CCC(c3nc4ncccc4[nH]3)CC2)C1 (centres undefined)	HEK293 tox inconclusive (no result: hNpr1 antagonist, FLuc inh)
Cc1ccc2oc([C@H]3CCN(Cc4cccc(Cl)c4)C3)nc2c1	HEK293 tox inconclusive, 3T3 cytotox inconclusive
CN(C)C(=O)Nc1cccc(-c2ccc(N(C)C)cc2)c1	none (no result: HEK293 tox, 3T3 cytotox, hNpr1 antagonist, FLuc inh)
Cc1noc(C)c1Cn1cc2c3c(cccc31)[C@H](CC(C)C)N[C@H](C(=O)NC1CCC1)C2	HEK293 tox 39.8µM, 3T3 cytotox inconclusive
O=C(C1CCCN([S+](=O)([O-])c2cccc(C(F)(F)F)c2)C1)N1CCC(N2Cc3cccn3C2=O)CC1 (centres undefined)	HEK293 tox inconclusive, 3T3 cytotox inconclusive (no result: hNpr1 antagonist, FLuc inh)
O=C(NCC1CCCCC1)C1CCCCC(=O)N1Cc1ccccc1 (centres undefined)	none (no result: hNpr1 antagonist, FLuc inh)
CCc1[nH]c2c(CNC(=O)c3n[nH]c4c3CCC4)cc(C)cc2c1C	HEK293 tox 35µM, 3T3 cytotox 35µM
CCN(C)C(=O)C(C)N1CCc2onc(-c3ccc(-c4ccccc4)cc3)c2C1 (centres undefined)	HEK293 tox inconclusive, GPT2 inhibitor inconclusive, 3T3 cytotox inconclusive, hNpr1 antagonist inconclusive, FLuc inh 20µM
O=C(O)COc1ccc(-c2nccc3c2C(=O)N(Cc2c[nH]c4ccccc24)CC(COc2ccccc2)O3)cc1 (centres undefined)	3T3 cytotox inconclusive, FLuc inh inconclusive
Cc1noc(C)c1-c1cc2c(cc(-c3ccccc3)n2C)c(Nc2ccncn2)n1	HEK293 tox 31.6µM, 3T3 cytotox inconclusive
COc1ccc(F)cc1-c1ccc(CN2CCCCC2C(=O)NCc2cccc(F)c2)cc1 (centres undefined)	HEK293 tox inconclusive, 3T3 cytotox 35.5µM (no result: GPT2 inhibitor, hNpr1 antagonist, FLuc inh)
Cc1cc(C)cc(-c2ccc(CN3CC4CCC(C3)N4c3ccc(C(F)(F)F)cc3)cc2)c1	none (no result: hNpr1 antagonist, FLuc inh)
CC(NC(=O)c1cc(-c2ccccc2C(F)(F)F)nc2c1cnn2C)C(C)(C)C (centres undefined)	HEK293 tox 44.7µM, 3T3 cytotox inconclusive (no result: GPT2 inhibitor, hNpr1 antagonist, FLuc inh)
Cc1cc(C(=O)N(CCC(=O)NCCC(C)C)CCC(C)C)c(C)o1	HEK293 tox 32µM, 3T3 cytotox inconclusive

Screening data deposited in PubChem BioAssay by National Center for Advancing Translational Sciences (NCATS).
